Structures can show the parent of a compound that is named as a salt.

For this test, the system named is Danio rerio larvae (5 dpf). Kind of test: startle response to 20-s acoustic pulses, difference vs DMSO (percentage points (treated minus DMSO)); higher = more of the behaviour than the DMSO vehicle control. The settings on record: 10 µM; exposure time: 3 h pre-incubation + 3 h imaging. The procedure: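 5-dpf wild-type zebrafish larvae were imaged in 96-well plates. They were treated with 190 Tocris FDA-approved drugs at 10 µM (1 µl/ml DMSO) for 3 h before and 3 h during imaging at 28.5 °C, 48 larvae per drug. Automated image analysis gave % time moving and optomotor responses. Values are drug group mean minus DMSO vehicle mean (n=844), in percentage points, for 10 behaviours.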
Take `C=C1[C@H](CO)[C@@H](O)C[C@@H]1n1cnc2c(=O)[nH]c(N)nc21` [Entecavir]: the “startle response to 20-s acoustic pulses” value came to 3.11.
In the case of `Cn1nnc2c(C(N)=O)ncn2c1=O` [Temozolomide] it was 2.71.
For `CC(=O)O[C@]1(C(C)=O)CC[C@H]2[C@@H]3C=C(C)C4=CC(=O)CC[C@]4(C)[C@H]3CC[C@@]21C` [Megestrol Acetate] the value was -15.1; for `NC(=O)c1ncn([C@@H]2O[C@H](CO)[C@@H](O)[C@H]2O)n1` [Ribavirin], 1.75.
In the case of `CN(C)CC/C=C1/c2ccccc2COc2ccc(CC(=O)O)cc21` [Olopatadine hydrochloride] it was 0.514; in that of `NC(=O)OCC(COC(N)=O)c1ccccc1` [Felbamate], 2.22.
`CN1CC(=O)N2[C@H](c3ccc4c(c3)OCO4)c3[nH]c4ccccc4c3C[C@@H]2C1=O` [Tadalafil]: the “startle response to 20-s acoustic pulses” value amounted to 7.96.
For `CC(C)[C@H]1CC[C@H](C(=O)N[C@H](Cc2ccccc2)C(=O)O)CC1` [Nateglinide] the value was 3.57; for `CC/C(=C(\c1ccccc1)c1ccc(OCCN(C)C)cc1)c1ccccc1` [Tamoxifen citrate], -0.535.
For `COCCc1ccc(OCC(O)CNC(C)C)cc1` (stereo not given) [Metoprolol tartrate] the value was 6.66; for `Cc1cc(C2CCCCC2)n(O)c(=O)c1` [Ciclopirox], -9.88; for `CCCCC(=O)N(Cc1ccc(-c2ccccc2-c2nnn[nH]2)cc1)[C@H](C(=O)O)C(C)C` [Valsartan], -0.147.
For `CC(=O)S[C@@H]1CC2=CC(=O)CC[C@]2(C)[C@H]2CC[C@@]3(C)[C@@H](CC[C@@]34CCC(=O)O4)[C@H]12` [Spironolactone] the value was 1.64; for `CN(CCOc1ccc(CC2SC(=O)NC2=O)cc1)c1ccccn1` (stereo not given) [Rosiglitazone], -1.12; for `CC(=O)Oc1ccccc1C(=O)O` [Aspirin], -4.27.
In the case of `CCCCC1=NC2(CCCC2)C(=O)N1Cc1ccc(-c2ccccc2-c2nnn[nH]2)cc1` [Irbesartan], the “startle response to 20-s acoustic pulses” value is 1.39.
In the case of `CCCCCCCN(CC)CCCC(O)c1ccc(NS(C)(=O)=O)cc1` (stereo not given) [Ibutilide hemifumarate] it was -3.17; in that of `C/C(O)=C(\C#N)C(=O)Nc1ccc(C(F)(F)F)cc1` [Teriflunomide], -4.42; in that of `COc1c(C)c2c(c(O)c1C/C=C(\C)CCC(=O)OCCN1CCOCC1)C(=O)OC2` [Mycophenolate mofetil], 3.73.
For `CN(C)CCc1c[nH]c2ccc(C[C@H]3COC(=O)N3)cc12` [Zolmitriptan] the value was 2.21.
In the case of `CC(C)(C#N)c1cc(Cn2cncn2)cc(C(C)(C)C#N)c1` [Anastrozole] it was -0.38; in that of `COc1ccc(Cl)cc1C(=O)NCCc1ccc(S(=O)(=O)NC(=O)NC2CCCCC2)cc1` [Glibenclamide], 6.49.
For `O=C(O)C[C@H](O)C[C@H](O)/C=C/c1c(C2CC2)nc2ccccc2c1-c1ccc(F)cc1` [Pitavastatin calcium], the “startle response to 20-s acoustic pulses” value amounted to 1.52.
In the case of `COc1ccc(-c2ccc3cc(C(=O)O)ccc3c2)cc1C12CC3CC(CC(C3)C1)C2` [Adapalene] it was 0.11; in that of `CN1CCN2c3ncccc3Cc3ccccc3C2C1` (stereo not given) [Mirtazapine], -5.94.
In the case of `OCCN1C[C@H](O)[C@@H](O)[C@H](O)[C@H]1CO` [Miglitol] it was -1.17; in that of `Cc1cccc(CN2CCN(C(c3ccccc3)c3ccc(Cl)cc3)CC2)c1` (stereo not given) [Meclizine dihydrochloride], -8.16.
For `Clc1ccccc1C(c1ccccc1)(c1ccccc1)n1ccnc1` [Clotrimazole] the value was 4.06; for `CN1CC[C@@H](NC(=O)Nc2ccc(C#N)cc2)C[C@@H]1c1nc2ccccc2[nH]1`, -5.85; for `O=C(c1ccc(OCCN2CCCCC2)cc1)c1c(-c2ccc(O)cc2)sc2cc(O)ccc12` [Raloxifene hydrochloride], 1.88.
As for `O=C(NCC1CCCCN1)c1cc(OCC(F)(F)F)ccc1OCC(F)(F)F` (stereo not given) [Flecainide acetate], the “startle response to 20-s acoustic pulses” value came out at 1.77.
In the case of `CNC(=O)c1cc(Oc2ccc(NC(=O)Nc3ccc(Cl)c(C(F)(F)F)c3)cc2)ccn1` [Sorafenib] it was -4.57; in that of `O=C(Nc1c(Cl)cncc1Cl)c1ccc(OC(F)F)c(OCC2CC2)c1` [Roflumilast], 1.99.
For `CC(C)(C)NC(=O)[C@@H]1C[C@@H]2CCCC[C@@H]2CN1C[C@@H](O)[C@H](Cc1ccccc1)NC(=O)[C@H](CC(N)=O)NC(=O)c1ccc2ccccc2n1` [Saquinavir mesylate] the value was 0.0193; for `COc1cc(Nc2c(C#N)cnc3cc(OCCCN4CCN(C)CC4)c(OC)cc23)c(Cl)cc1Cl` [Bosutinib], -0.606.
As for `CCOC(=O)[C@H](CCc1ccccc1)N[C@H]1CCc2ccccc2N(CC(=O)O)C1=O` [Benazepril hydrochloride], the “startle response to 20-s acoustic pulses” value was -1.74.
For `CNS(=O)(=O)Cc1ccc2[nH]cc(CCN(C)C)c2c1` [Sumatriptan succinate] the value was 3.19.
In the case of `Cc1cc2c(s1)Nc1ccccc1N=C2N1CCN(C)CC1` [Olanzapine], the “startle response to 20-s acoustic pulses” value is -0.064.
For `CCc1c2c(nc3ccc(OC(=O)N4CCC(N5CCCCC5)CC4)cc13)-c1cc3c(c(=O)n1C2)COC(=O)[C@]3(O)CC` the value was 1.92; for `COc1ccc(C[C@@H](C)NC[C@H](O)c2ccc(O)c(NC=O)c2)cc1` [Arformoterol tartrate], -9.44.

The values are drawn from the supplement of paper PMC9023506.
